Test results taken from PubChem BioAssay (NCI).
The panel holds about 79,000 compounds, 15% with a hit somewhere; the sample as a whole holds those more often. Activity calls are given as the source filed them. Cut-off read from the data, not from the text of the source: active = growth inhibition above about 70%; inactive = the rest.

Key:
[1] = NCI Yeast Anticancer Drug Screen. Data for the rad50 strain (AID 155);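 note: 0% = growth of vehicle-only cultures of the same strain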; conditions: S. cerevisiae rad50 strain growth inhibition, stronger effect = higher value
Method in brief: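 Inhibition values express reduced yeast growth in compound-treated cultures relative to vehicle-treated controls.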

[2] = NCI Yeast Anticancer Drug Screen. Data for the mec2-1 strain (AID 157); conditions: S. cerevisiae mec2-1 strain, stronger effect = higher value
Method in brief: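 Mutant yeast (mec2-1) grown with compound; growth inhibition relative to vehicle control reported.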

[3] = NCI Yeast Anticancer Drug Screen. Data for the sgs1 mgt1 strain (AID 161);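 note: 0% = growth of cultures given vehicle only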; conditions: S. cerevisiae sgs1 mgt1 strain, stronger effect = higher value
Method in brief: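 Yeast cells carrying a defined DNA-repair defect were exposed to test compounds. Growth inhibition was measured relative to vehicle-treated controls.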

[4] = NCI Yeast Anticancer Drug Screen. Data for the cln2 rad14 strain (AID 165);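 note: 0% = growth equal to vehicle treated cultures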; conditions: S. cerevisiae cln2 rad14 strain, stronger effect = higher value
Method in brief: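 Readout is yeast growth inhibition versus vehicle-treated controls, using a strain with cln2 and rad14 alterations exposed to compound.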

[5] = NCI Yeast Anticancer Drug Screen. Data for the bub3 strain (AID 167); conditions: S. cerevisiae bub3 mutant strain, stronger effect = higher value
Method in brief: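 Steps: expose the mutant yeast strain to compound; grow alongside vehicle-treated cultures; measure growth; express inhibition against the vehicle cultures.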

[6] = NCI Yeast Anticancer Drug Screen. Data for the mlh1 rad18 strain (AID 175); conditions: S. cerevisiae mlh1 rad18 strain growth inhibition, stronger effect = higher value
Method in brief: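 Genetically defined yeast (DNA repair-deficient) exposed to compounds; growth inhibition determined relative to vehicle.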

[7] = at 5.0 µM (retest, dose inferred, filed as 0.5)
[8] = at 50.0 µM (retest, dose inferred, filed as 5.0)

Measured: growth inhibition

NNC(=O)c1c(SCc2ccccc2)nc2c3ccccc3ccn12
active: [1]; [8] 93% | [2]; [8] 83% | [3]; [8] 90% | [4]; [8] 87% | [6]; [8] 93% | [6]; at 50.0 µM 81.3%
inactive: [1]; [7] 40% | [1]; at 50.0 µM 51.5% | [2]; [7] 22% | [2]; at 50.0 µM 35% | [3]; [7] 42% | [3]; at 50.0 µM 52.6% | [4]; [7] 24% | [4]; at 50.0 µM 38.8% | [5]; [7] 33% | [5]; [8] 69% | [5]; at 50.0 µM 39.1% | [6]; [7] 33%

COC1(OC)CNC(C(=O)O)C1 (configuration not stated)
inactive: [1]; [7] -154% | [1]; [8] -139% | [1]; at 50.0 µM 19.1% | [2]; [7] -44% | [2]; [8] -45% | [2]; at 50.0 µM 2.65% | [3]; [7] -66% | [3]; [8] -59% | [3]; at 50.0 µM 18.2% | [4]; [7] -54% | [4]; [8] -49% | [4]; at 50.0 µM 2.4% | [5]; [7] -71% | [5]; [8] -66% | [5]; at 50.0 µM 21.4% | [6]; [7] -141% | [6]; [8] -111% | [6]; at 50.0 µM 13.3%

CCCCCCCNc1ccc2c(cc1=O)C(NC(C)=O)CCc1cc(OC)c(OC)c(OC)c1-2 (configuration not stated)
active: [1]; [8] 96% | [1]; at 50.0 µM 91.5% | [2]; [8] 98% | [3]; [8] 99% | [3]; at 50.0 µM 98.8% | [4]; [8] 95% | [5]; [8] 97% | [6]; [8] 97%
inactive: [1]; [7] 17% | [2]; [7] 8% | [2]; at 50.0 µM 16.8% | [3]; [7] 9% | [4]; [7] 7% | [4]; at 50.0 µM 30.8% | [5]; [7] 4% | [5]; at 50.0 µM 16.9% | [6]; [7] 13% | [6]; at 50.0 µM 7.55%

CCC1(C)CCC2(C)C(CCC3C4(C)CCCC32OC4=O)C1 (configuration not stated)
inactive: [1]; [7] 16% | [2]; [7] -2% | [3]; [7] 2% | [4]; [7] -9% | [5]; [7] 15% | [6]; [7] -10%
active: [1]; [8] 93% | [1]; at 50.0 µM 97.5% | [2]; [8] 96% | [2]; at 50.0 µM 94.3% | [3]; [8] 97% | [3]; at 50.0 µM 96.8% | [4]; [8] 92% | [4]; at 50.0 µM 91.9% | [5]; [8] 98% | [5]; at 50.0 µM 96.2% | [6]; [8] 92% | [6]; at 50.0 µM 92.2%

Nc1ccccc1SCc1csc(-c2ccc(Cl)cc2)n1
inactive: [1]; [7] -4% | [2]; [7] -3% | [3]; [7] 2% | [4]; [7] -10% | [5]; [7] 2% | [6]; [7] 2%
active: [1]; [8] 98% | [1]; at 50.0 µM 97.9% | [2]; [8] 98% | [2]; at 50.0 µM 97.3% | [3]; [8] 98% | [3]; at 50.0 µM 98.5% | [4]; [8] 97% | [4]; at 50.0 µM 97.2% | [5]; [8] 98% | [5]; at 50.0 µM 97.1% | [6]; [8] 98% | [6]; at 50.0 µM 97.6%

O=C(/C=C/c1cccc(Cl)c1)c1ccccc1
active: [1]; [8] 98% | [1]; at 50.0 µM 95.7% | [2]; [8] 99% | [2]; at 50.0 µM 95.5% | [3]; [8] 99% | [3]; at 50.0 µM 98% | [5]; [8] 98% | [5]; at 50.0 µM 95.2% | [6]; [8] 96% | [6]; at 50.0 µM 99.4%
inactive: [1]; [7] 16% | [2]; [7] -9% | [3]; [7] 7% | [4]; [7] 5% | [4]; [8] 52% | [4]; at 50.0 µM 12.9% | [5]; [7] -30% | [6]; [7] 10%

CC1=C(C(=O)Nc2ccccc2C)C(c2ccc(Cl)c(Cl)c2)C(C(=O)Nc2ccccc2C)=C(C)N1
inactive: [1]; [7] 5% | [1]; [8] 5% | [2]; [7] 2% | [2]; [8] 2% | [3]; [7] -5% | [3]; [8] -5% | [4]; [7] 8% | [4]; [8] 8% | [5]; [7] -19% | [5]; [8] -19% | [6]; [7] 8% | [6]; [8] 8%
active: [1]; at 50.0 µM 84% | [2]; at 50.0 µM 76.3% | [3]; at 50.0 µM 79.4% | [4]; at 50.0 µM 78.5% | [5]; at 50.0 µM 82% | [6]; at 50.0 µM 77.1%

[NH-]c1ccccc1[S-].[NH-]c1ccccc1[S-].[Zn]
inactive: [1]; [7] 0% | [2]; [7] 11% | [3]; [7] 18% | [4]; [7] 7% | [5]; [7] 14% | [6]; [7] 19%
active: [1]; [8] 99% | [1]; at 50.0 µM 99.3% | [2]; [8] 100% | [2]; at 50.0 µM 99.6% | [3]; [8] 100% | [3]; at 50.0 µM 102% | [4]; [8] 98% | [4]; at 50.0 µM 96.3% | [5]; [8] 99% | [5]; at 50.0 µM 99.4% | [6]; [8] 99% | [6]; at 50.0 µM 99.2%

N=C(N)c1ccc2oc3ccc(C(=N)N)cc3c(=O)c2c1
active: [2]; [8] 70% | [3]; [8] 76% | [4]; at 50.0 µM 71.8% | [5]; [8] 76% | [6]; [8] 77% | [6]; at 50.0 µM 73.4%
inactive: [1]; [7] 8% | [1]; [8] 65% | [1]; at 50.0 µM 57.8% | [2]; [7] 3% | [2]; at 50.0 µM 29.9% | [3]; [7] 21% | [3]; at 50.0 µM 65.5% | [4]; [7] 11% | [4]; [8] 65% | [5]; [7] -4% | [5]; at 50.0 µM 38% | [6]; [7] 10%
